Out of some 420,000 compounds screened, about 64,000 (15%) were called active. Another 27% or so got no clear call; they are omitted. Calls follow the shape of the dose curve; as a rule, active = well fitted inhibition curve with a large enough effect; inconclusive = small, poorly fitted or top-dose-only effect; inactive = flat fitted curve, though single readings scatter. Not all results are given here. A call without a number means that no potency is given here.
experiment: qHTS for Inhibitors of human tyrosyl-DNA phosphodiesterase 1 (TDP1): qHTS in cells in absence of CPT; settings: DT40 Tdp1-/- hTDP1 cells, no CPT, ATP luminescence, 48 h; activity change, negative = growth inhibition: at 46.2 µM (top of the series); also: nearly all actives have a fitted effect of over 55% in size
Description: Human tyrosyl-DNA phosphodiesterase 1 (TDP1) is a novel repair gene, and we propose to use it as a new target for anticancer drug development. TDP1 is not an essential protein, but under treatment with topoisomerase I poison (camptothecin: CPT), TDP1 works as a critical factor for cell survival. To directly identify novel TDP1 inhibitors active in a cellular environment, we have knocked-out the Tdp1 gene in chicken DT40 cells (Tdp1-/-) and generated a complemented counterpart cells that contains a stable transfection of the human TDP1 gene (Tdp1-/-;hTDP1 cells). For the primary screen, Tdp1-/-;hTDP1 cells will be exposed to small molecules in the presence or absence of CPT, and their growth kinetics will be evaluated after 48 hours by measuring ATP activity. […] The hit compounds will then be evaluated in the presence or absence of CPT using Tdp1-/- cells. […] In tertiary assays, biochemical gel-based assays will be used to assess whether the hit compounds specifically target TDP1.
To this end, we have screened this cell line against the MLSMR in two primary screens. In one screen we add CPT and in the other we screen in the absence of CPT; this AID represents the screen where CPT was absent.
NIH Chemical Genomics Center [NCGC]
NIH Molecular Libraries Probe Centers Network [MLPCN]
Assay Submitter (PI): Yves Pommier, NCI
DT40-hTDP1 cells without 20 nM Camptothecin (add 20 microL of DMSO in 1 L of cell culture medium) were dispensed at 400 cells/5microL/well in tissue culture treated 1536-well white wall/solid bottom assay plates (Greiner Bio-One North America, NC, U.S.A.) using a Multidrop Combi 8 channel dispenser (Thermo Fisher, Waltham, MA, USA). 23 nL compounds and controls were transferred using the pin tool (Kalypsys, San Diego, CA, USA) to the assay plates. The assay plates were then incubated at 37 masculineC for a minimum 48 hr. Three microL of Cell Titer Glo solution was added to the plates and incubated at RT in dark for 30 min. Luminescence was read using ViewLux (Perkin Elmer) with 1 sec exposure slow speed, high gain and 2x binning.
Potency is read from the fitted curve at half-maximal effect.

Row | Structure (SMILES) | Potency
1 | Cc1ccc(-c2nc(CSCC(=O)NC3CCN(Cc4ccccc4)CC3)c(C)o2)cc1 | 16.4 µM (active)
2 | Cc1cc(C)c(OCC(=O)N(Cc2cccs2)C2CCS(=O)(=O)C2)c(C)c1 (centres undefined) | inactive
3 | O=C(O)c1cccc(NC(=O)c2cc(-c3cccc(Cl)c3)nc3ccccc23)c1 | inactive
4 | Clc1ccc(Cc2nnc(-c3cccs3)o2)cc1 | inactive
5 | CC(C)OCCCNc1ncnc2c1[nH]c1ccc(F)cc12 | 2.91 µM (active)
6 | O=S(=O)(NC1CC1)c1ccc(Cl)cc1 | inactive
7 | CCC(C)Sc1nnc(-c2c[nH]c3ccccc23)n1CCOC (centres undefined) | inactive
8 | CCCc1cc(=O)[nH]c(SCC(=O)Nc2sc3c(c2C#N)CCCC3)n1 | inactive
9 | Cc1ccc(C(=O)c2c(NC(=O)c3ccccc3)sc(C)c2C)cc1 | 23.1 µM (active)
10 | CC1(C(=O)Nc2ccccc2Br)CCN1C(=O)CC1CC1 (centres undefined) | inactive
11 | CC(C)NC(=S)N1CCN(S(C)(=O)=O)CC1 | inactive
12 | CC(=O)Nc1cc(C(=O)NCc2ccc(F)cc2)ccc1Sc1ccc(F)cc1 | inactive
13 | O=C(COC(=O)COc1cccc(F)c1)NCC1CCCCC1 | inactive
14 | CSc1nsc(NC(=O)Nc2ccccc2)n1 | 20.6 µM (active)
15 | O=[N+]([O-])c1ccccc1SNc1ccccn1 | 16.4 µM (active)
16 | CCCn1nc(C(=O)NNC(=O)CSCC(=O)Nc2cc(C)on2)c2ccccc2c1=O | inactive
17 | CC(=O)C1(C)N(O)C(C)(C)C(c2cccs2)=[N+]1[O-] (centres undefined) | inactive
18 | COC(=O)c1[nH]c2ccccc2c1NS(=O)(=O)c1ccc(OC)cc1OC | inactive
19 | CCOC(=O)N1CCC(NC(=O)COc2cc(=O)n(C)c3ccccc23)CC1 | inactive
20 | C[C@H](CO)N1C[C@H](C)[C@@H](CN(C)C(=O)c2cnccn2)Oc2ncc(Br)cc2C1=O | inactive
21 | CCOc1cc2[nH]c(=O)n(Cc3ccc(C(=O)NCCCN4CCCC4=O)cc3)c(=O)c2cc1OCC | inactive
22 | NC(=O)COc1ccc2c3c(c(=O)oc2c1)CCCCC3 | inactive
23 | Cc1cccc(C)c1NC(=O)CNC(=O)c1ccc(N2CCOCC2)c([N+](=O)[O-])c1 | inactive
24 | O=C(CSc1nnc(N2CCOCC2)n1-c1cccc(F)c1)N1CCN(c2ccccn2)CC1 | inactive
25 | CCCS(=O)(=O)N1CCN(C(=O)c2cccs2)CC1 | inactive
26 | O=C(Nc1ccccc1Cl)c1ccc2nsnc2c1 | inactive

Row | Structure (SMILES) | Potency
27 | O=C1/C(=C/c2cccs2)SC(=S)N1C1CCS(=O)(=O)C1 (centres undefined) | 18.4 µM (active)
28 | COC(=O)c1cn(C(=O)c2ccc(Cl)cc2)c2ccccc12 | inactive
29 | COc1ccc(CNC(=O)[C@@H]2CC=C[C@@H]3CCN(C4CC4)C(=O)[C@@H]32)cc1 | inactive
30 | Cc1ccc(OCCSc2nc(-c3cccs3)nc3cc(=O)[nH]n23)cc1Cl | 29.1 µM (active)
31 | O=C(O)c1ccccc1NC(=S)NC(NC(=O)c1ccccc1[N+](=O)[O-])C(Cl)(Cl)Cl (centres undefined) | inactive
32 | COc1cc(C(=O)Nc2nccs2)cc(OC)c1OC | inactive
33 | CCCOc1ccc(/C(O)=C2/C(=O)C(=O)N(CCN(C)C)C2c2ccc(OC)c(OC)c2)cc1 (centres undefined) | inactive
34 | Cc1cn([C@H]2C[C@H](O)[C@@H](/C=C/C(=O)NCCCc3ccccc3)O2)c(=O)[nH]c1=O | inactive
35 | O=C(Nc1ncccc1O)c1ccc(C(=O)c2ccccc2)cc1 | 23.1 µM (active)
36 | CCOc1ccc(NC(=O)N(CCC(C)C)C(C)c2ccco2)cc1 (centres undefined) | 20.6 µM (active)
37 | O=C(Nc1ccccc1)N1CCN(Cc2ccccc2)CC1 | inactive
38 | COc1ccc(C2CC(c3ccc(C)cc3)Nc3nc(N)nn32)cc1 (centres undefined) | inactive
39 | COc1ccc(CN2C(=O)C(NC(=O)c3cccc(C)c3)(C(F)(F)F)N=C2c2ccccc2)cc1 (centres undefined) | 20.6 µM (active)
40 | O=S(=O)(NCCc1ccccn1)c1cc(Cl)cc(Cl)c1O | inactive
41 | CCn1c(/C=C/Nc2ccccc2)[n+](CC)c2ccc(C(=O)OCC(F)(F)F)cc21 | 14.6 µM (active)
42 | COC(=O)CN1C(C)=Nc2ccc(Br)cc2C1c1ccccc1 (centres undefined) | inactive
43 | COc1ccc(/C=C/C(=O)OCC(=O)NCc2cccs2)cc1OC | inactive
44 | CCc1ccc(S(=O)(=O)N/N=C\c2ccc([N+](=O)[O-])o2)cc1 | 16.4 µM (active)
45 | Cc1ccc(S(=O)(=O)N2CCN(C(=O)CCC(=O)NC3CCCc4ccccc43)CC2)cc1 (centres undefined) | inactive
46 | O=C(NNC(=O)C(O)c1ccccc1)NC1CCCCC1 (centres undefined) | inactive
47 | CCc1cccc(NC(=O)COC(=O)c2cc(=O)c3ccccc3o2)c1 | inactive
48 | Cc1noc(C)c1-c1nc(CSc2ccc(Cl)cc2)no1 | inactive
49 | CCCOC1CCCN(Cc2cn(C)nc2-c2ccccc2F)C1 (centres undefined) | inactive
50 | OCC[C@H]1C[C@@H](O)[C@H](O)[C@@]2(OCCc3ccccc32)O1 | inactive
51 | CCOc1cc(CN2CCCC(CO)(Cc3ccc(F)cc3F)C2)ccc1OC (centres undefined) | inactive
52 | O=Cc1c(NCCc2cccc(F)c2)c2ccccc2[nH]c1=O | inactive

Row | Structure (SMILES) | Potency
53 | CCOC(=O)C(=CNc1cccc(C)n1)C(=O)OCC | inactive
54 | COc1cccc(-n2c(SCC(=O)NC3CCCCC3)nc3n[nH]c(C)c3c2=N)c1 | 18.4 µM (active)
55 | O=C(c1ccc(Cl)cc1)c1cnc(Nc2ccccc2)s1 | inactive
56 | CC1CSc2nnc(CCc3ccccc3)n21 (centres undefined) | inactive
57 | CCCC(=O)N(CCc1ccccc1)Cc1nc2ccccc2c(=O)[nH]1 | inactive
58 | COc1ccc(CC(=O)NC2CCSc3ccccc32)cc1OC (centres undefined) | inactive
59 | O=C(O)C1CCCCC1C(=O)N1CCN(S(=O)(=O)c2ccc(F)cc2)CC1 (centres undefined) | inactive
60 | O=C(Nc1ccc(Br)cn1)c1ccc([N+](=O)[O-])o1 | 5.17 µM (active)
61 | CCCn1nnc(NC(=O)COc2ccc(CC)cc2)n1 | inactive
62 | CC(C)CN1CCNC(=O)C1CC(=O)N(C)CC1CCOCC1 (centres undefined) | inactive
63 | COc1ccc(NC(=O)N(C)C[C@@H]2OCc3cn(nn3)CCCC(=O)N([C@H](C)CO)C[C@H]2C)c(OC)c1 | inactive
64 | COCCn1c(=S)[nH]c2cc(C(=O)NCCc3ccc(OC)c(OC)c3)ccc2c1=O | inactive
65 | COc1ccccc1/C=C/C1=NC(=C\N(C)C)/C(=O)O1 | 20.6 µM (active)
66 | Cc1nnc(OCC(=O)NCCC2=CCCCC2)c2ccccc12 | inactive
67 | CN(C(=O)CC1C(=O)NCCN1Cc1ccc(F)cc1Cl)C1CCCCC1 (centres undefined) | inactive
68 | CCOC(=O)Cc1cc(=O)[nH]c(=O)[nH]1 | inactive
69 | O=C(COC(=O)CNC(=O)C1CCCCC1)Nc1cccc(F)c1 | inactive
70 | Cc1ccc(N(C(=O)Cc2cccs2)C2C=CS(=O)(=O)C2)cc1Cl (centres undefined) | inactive
71 | S=C(NCCC1=CCCCC1)Nc1ccccc1 | 23.1 µM (active)
72 | CC(C)NC(=O)C(=O)NCCCOC(C)C | inactive
73 | COc1ccccc1NC(=O)C1CCN(C(=O)c2ccc(C(C)(C)C)cc2)CC1 | 16.4 µM (active)
74 | Cc1ccccc1-n1nc(SCC(=O)O)sc1=S | inactive
75 | CCCCOc1ccc(N(CC(=O)NC(C)C)C(=O)CCC(=O)Nc2ccccn2)cc1 | inactive
76 | S=C(Nc1cccnc1)Nc1ccccn1 | inactive
77 | CC(C)(C)OC(=O)C[C@H]1C/C=C\C[C@@H](CC(=O)N[C@H](CO)Cc2ccccc2)C(=O)NC[C@@H](c2ccccc2)OC1=O | 18.4 µM (active)
78 | Cc1nonc1C(=O)N/N=C/c1ccc(O)cc1 | inactive

Row | Structure (SMILES) | Potency
79 | COC(=O)c1ccc(CN(c2ccccc2OC)S(=O)(=O)c2cccs2)o1 | 23.1 µM (active)
80 | CC1CCCCC12NC(=O)N(CC(=O)Nc1ccc(S(=O)(=O)Nc3ncccn3)cc1)C2=O (centres undefined) | inactive
81 | COc1cc(/C=N/NC(=O)CCc2n[nH]c(=O)[nH]c2=O)ccc1O | inactive
82 | CCSc1nnc(-c2cc3c(s2)-c2ccccc2CC3)o1 | inactive
83 | COc1cc(C(=O)N2CCOCC2)cc(OC)c1OC | inactive
84 | CCC(C(=O)NCCC(C)C)N(Cc1ccccc1Cl)C(=O)c1snc(C(N)=O)c1N (centres undefined) | inactive
85 | Cc1cc(O)ccc1-c1cnc2ccccc2n1 | inactive
86 | O=C(NCC(=O)N(c1ccccc1)C(C(=O)NCC1CCCO1)c1ccccc1)c1cccs1 (centres undefined) | inactive
87 | CCN1CCN(c2cc(C)c3cc(NC(=O)c4cc(Cl)ccc4OC)ccc3n2)CC1 | 4.11 µM (active)
88 | Cc1ccccc1C(=O)N1CCC(C(=O)Nc2ccc(S(=O)(=O)N(C)C(C)C)cc2)CC1 | 20.6 µM (active)
89 | Cc1ccccc1N1CCN(CC(=O)NCc2ccc(Cl)cc2)CC1 | inactive
90 | Fc1ccc2cnc(-c3ccccc3)cc2c1 | inactive
91 | CCCCNC(=O)OCCSCCS(=O)(=O)c1ccc(Cl)cc1 | inactive
92 | NC(=O)CCCC1=NS(=O)(=O)c2ccccc2N1 | inactive
93 | Cc1c(Cl)cnc(NC(=O)COC(=O)C2CCCC2)c1Cl | inactive
94 | O=C(Cn1c(-c2cncs2)nc2ccccc21)NC1CCCC1 | inactive
95 | O=C(Nc1ccccc1N1CCOCC1)c1ccncc1 | inactive
96 | CCc1nc2ccc(C(=O)N3CCC(O)(Cc4ccccc4)CC3)cn2c1N(C)C(=O)Cc1ccccc1 | inactive
97 | COc1ccccc1CNC(=O)CSc1nc(=O)n(Cc2ccncc2)c2c1CCC2 | inactive
98 | COc1cccc(-n2ccn(CC(=O)NCc3ccc(C)cc3)c(=O)c2=O)c1 | inactive
99 | CC(C)(C)c1ccc(C(=O)N2CCC(C(=O)N3CCCCC3)CC2)cc1 | inactive
100 | Cc1cc(C)cc(NC(=O)Cn2c(=O)c3ccccc3n3nncc23)c1 | inactive
101 | Cc1ccc(OC(=O)CSc2nnc(-c3cccs3)o2)cc1 | inactive
102 | Cc1c(NC(=O)C(=O)N/N=C/c2cccs2)c(=O)n(-c2ccccc2)n1C | inactive
103 | O=C(COC(=O)c1ccc(Br)o1)NC12CC3CC(CC(C3)C1)C2 | inactive
104 | CSc1cc(C)n(-c2ccccc2C)c(=S)c1C(C)=O | inactive
